The record followed here is the emibetuzumab library of Makowski et al. (2022).

This is one part of the list. How many sequences the whole screen found active is unknown.

To fix the notation:
B1: VH:VL chains; a variant is named by its letters at X, in order (parent)
chain 1: QVQLVQSGAEVKKPGASVKVSCKASGYTFTDYXMHWVRQAPGQGLEWMGXVNPNXXXTTYNQKFEGRVTMTTDTSTSTAYMELRSLRSDDTAVYYCARXNXLDXWGQGTTVTVSS
chain 2: DIQMTQSPSSLSASVGDRVTITCSVSSSVSSIYLHWYQQKPGKAPKLLIYSTSNLASGVPSRFSGSGSGTDFTLTISSLQPEDFATYYCQVYSGYPLTFGGGTKVEIK

Variants of B1 are the subject of the test. Description: yeast display scFab, FACS + sequencing. To be noted: with MET. Put shortly:
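Two magnetic rounds on Protein A beads coated with HGFR-Fc, followed by FACS, were used to enrich a yeast surface scFab library mutated in the heavy-chain CDRs. FACS gated the top 50% antigen-positive cells after 3 h labelling at room temperature with 1 nM HGFR-Fc and anti-Myc in PBSB plus 1% milk. Binding to the antigen was scored positive when a sequence occurred in both antigen-positive samples from deep sequencing and negative when it occurred only in the input.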
SEEEGDWV: the antigen binding call was “no binding”.
The value for AKEADDVA was “no binding”.
Consider YTGTSDLV, for which the antigen binding call is listed as “no binding”.
As to VTTKSDSV, the antigen binding call is given as “no binding”.
For VTTRADVA, the antigen binding call was “no binding”.
The value for VEKEGAGD was “no binding”; that for VEEEGAGD was “no binding”.
For VRRRGSGD, the antigen binding call is recorded as “binds”.
Take VRRRGAGD: the antigen binding call was “binds”.
Next, FRRRGSGD: “binds”; VGGGGDGS: “no binding”.
The value for DTTGGDGV was “no binding”; that for SEKKSAGA was “no binding”; that for YGARGAAF was “no binding”.
The value for YRGGGAAF was “binds”; that for YRGKGAAF was “binds”.
Take YRGGDAAF: the antigen binding call is listed as “binds”.
The value for YEGGGDWF was “no binding”; that for YRAGGAAF was “binds”.
Regarding VKGKGAAF, the antigen binding call is “no binding”.
Next, FAGGGDAV: “no binding”; VRTKADAV: “no binding”; VRGGGDAA: “no binding”.
The value for VRAGGDAA was “binds”; that for VRAGDDAV was “no binding”; that for VRAGGDAV was “binds”.
Next, VRERGDAA: “no binding”.
YRKGGAWF: the antigen binding call is “binds”.
Next, DRRGDDVF: “no binding”.
Regarding YRRESAGF, the antigen binding call is “binds”.
The value for YRRGGAGF was “binds”.
With YRRGDAAF, the antigen binding call is “binds”.
The value for VAEKDDGS was “no binding”; that for SGGTGDVF was “no binding”.
The value for FTGEADAS was “no binding”; that for AARADSWV was “no binding”; that for YRKGGAGF was “binds”.
As for ARRGGSGF, the antigen binding call is listed as “no binding”.
YRRGSSGF: the antigen binding call was “binds”.
The value for YRRGDAGF was “binds”; that for YRRGSAGF was “binds”; that for YAGGDDGA was “no binding”.
Next, SETTDSSA: “no binding”.
Regarding DAGGGYGV, the antigen binding call was “no binding”.
For the variant AGERNVAS, the antigen binding call is recorded as “no binding”.
The value for YRRGGALV was “binds”; that for YRRKGASV was “binds”; that for YRRKGALV was “binds”.
The value for ATKAASWV was “no binding”; that for FRGGGSGS was “binds”.
As to FRGGDYGS, the antigen binding call is on record as “no binding”.
Next, FRGGSSGS: “binds”; ATTGGDWD: “no binding”; YRKRGAAA: “binds”.
Next, YRKRGAGA: “binds”.
Next, VTGEDAGS: “no binding”.
In the case of YAGRGDAS, the antigen binding call is on record as “no binding”.
With YAGRGSAS, the antigen binding call is given as “no binding”.
In the case of YKTGGASS, the antigen binding call is “binds”.
For the variant YRERSDVS, the antigen binding call was “no binding”.
On to YRGKGALS, for which the antigen binding call is “binds”.
As for YRGGGDVS, the antigen binding call is recorded as “binds”.
For the variant YTGTSDVS, the antigen binding call is on record as “no binding”.
The value for YKGRGAAS was “binds”.
Next, YTGTSDVY: “no binding”.
Next, FTRGADAV: “no binding”; DAGGDDVY: “no binding”.
YKGRGAVS: the antigen binding call was “binds”.
Take YKGEGFSS: the antigen binding call is recorded as “no binding”.
Turning to YAGRGDVS, the antigen binding call was “no binding”.
Next, YKGRGASS: “binds”; YKTRGAVS: “no binding”; VRGRGALS: “binds”.
Consider YKGRGALS, for which the antigen binding call is on record as “binds”.
As to VETEGAVY, the antigen binding call is “no binding”.
The value for DKEGGDGV was “no binding”; that for AATTDSGV was “no binding”.
Next, VREGDDAV: “no binding”; YRGRGALS: “binds”; YRGGGALS: “binds”.
Consider DRAGDDGS, for which the antigen binding call is reported as “no binding”.
The value for DRGGGDAS was “no binding”; that for YRGKSDGS was “no binding”.
As to YRGGSDGS, the antigen binding call is listed as “binds”.
The value for SEARSDVV was “no binding”.
The value for YRERGAVV was “binds”.
Next, FRTRGAVV: “binds”; YKERGDVV: “binds”.
On to DREEGAVV, for which the antigen binding call is “no binding”.
The value for YKGEGDVV was “no binding”; that for FRERGAVV was “binds”.
For SKERGDVV, the antigen binding call is “no binding”.
Next, SRTRGFVV: “no binding”; VAETAAAA: “no binding”; AEARAAGS chain 1 V37I: “no binding”.
For VARAADAD, the antigen binding call is “no binding”.
ATGEGDWS: the antigen binding call was “no binding”.
On to VGATSFSA, for which the antigen binding call is recorded as “no binding”.
Next, YKERASGV: “no binding”; YKGAASGV: “no binding”; YKKGGSGV: “binds”.
Next, YKGGSSGV: “binds”; YKGGSFGV: “no binding”.
The value for YKAGGSGV was “binds”; that for YEKGGDGV was “no binding”; that for FTGTSAAF was “no binding”.
With VTEGDDVF, the antigen binding call was “no binding”.
Next, YRKGSAWD: “binds”; YRKGSSWD: “binds”.
For DGKEGYWA, the antigen binding call is listed as “no binding”.
As for DAEGDDGA, the antigen binding call is “no binding”.
Next, FRGAGSVD: “binds”.
Next, YRGAGFVD: “no binding”; YRGAGSVD: “binds”; YRGAGSLD: “binds”.
Next, FRGAGSVA: “binds”; SKTKSDVA: “no binding”.
On to SKERGDWV, for which the antigen binding call was “no binding”.
The value for VERKGYLA was “no binding”; that for VETGNSSA was “no binding”.
Regarding AGGGNAGD, the antigen binding call was “no binding”.
In the case of VREAADSF, the antigen binding call was “no binding”.
The value for VGGTSSAD was “no binding”; that for VRRGSSAF was “binds”; that for VRGRSSLF was “binds”.
In the case of VRGGDDVF, the antigen binding call is listed as “no binding”.
Next, VRGRSDVF: “no binding”.
In the case of VRRGSSLF, the antigen binding call was “binds”.
VRRGSSAD: the antigen binding call is “binds”.
For the variant DAKENAVY, the antigen binding call is given as “no binding”.
For the variant YTGGDDVY, the antigen binding call is listed as “no binding”.
The value for VAEATDLY was “no binding”; that for DAGGASLD was “no binding”; that for STATADVA was “no binding”.
Next, SAGEGDWV: “no binding”.
Next, AKTRDFVA: “no binding”.
Regarding DTAGDAAV, the antigen binding call was “no binding”.
As to VRRGSSAS, the antigen binding call is “binds”.
Next, FKAEAFSF: “no binding”; FERTSALF: “no binding”.
Next, VAKRDSAS: “no binding”.
As for VRTEDDAS, the antigen binding call is reported as “no binding”.
With FKRGSSLF, the antigen binding call is reported as “binds”.
In the case of VKETSVLF, the antigen binding call was “no binding”.
The value for VKRGSSLF was “binds”; that for VAGTGSSV was “no binding”.
In the case of DAEATDGA, the antigen binding call was “no binding”.
As to DATGGDGY, the antigen binding call is “no binding”.
Next, DTGGSASA: “no binding”; YRKGGAVD: “binds”.
Next, YRKRGAAD: “binds”; YAKRDAGD: “no binding”.
Next, YRKRGAGD: “binds”.
Take YRKRGAVD: the antigen binding call is listed as “binds”.
In the case of AKATADVD, the antigen binding call is “no binding”.
Turning to DTGGGDAV, the antigen binding call is “no binding”.
Turning to YRGAGSAD, the antigen binding call is reported as “binds”.
With YAGAGSAD, the antigen binding call is “no binding”.
Take YKGAGSAD: the antigen binding call was “no binding”.
Next, YRGAGAAD: “binds”.
Next, YAGKGAWV: “no binding”; YKTKSDWV: “no binding”; YKGKSAWV: “binds”.
The value for YKGKGAWV was “binds”.
Turning to VKGKGDWV, the antigen binding call is “no binding”.
Next, DEGGTDSA: “no binding”; SKGKGSSA: “no binding”.
On to SKGKGVGA, for which the antigen binding call is on record as “binds”.
Next, SKRRSVGA: “no binding”; SKGKGSAA: “binds”.
Take YKGKGFAA: the antigen binding call is given as “no binding”.
Next, SEEEGSAA: “no binding”.
Next, YKGKGSAA: “binds”; SKAKGSAA: “binds”.
For the variant AARADSGD, the antigen binding call is “no binding”.
In the case of DEGRSVAA, the antigen binding call is recorded as “no binding”.
Consider DAARAVSS, for which the antigen binding call is reported as “no binding”.
The value for VAKADALD was “no binding”; that for FKGEGDSA was “no binding”; that for VKGKGSAA was “binds”.
Next, YRGKGSAA: “binds”; VRAGGDSF: “no binding”.
Consider VRERGDWF, for which the antigen binding call is “no binding”.
Next, VRERGSSF: “binds”; VRARGSSF: “binds”.
The value for VTAESSSF was “no binding”; that for YRERGSSF was “binds”; that for YAEGASSF was “no binding”.
On to AETAGAAA, for which the antigen binding call is “no binding”.
For DAATAYGS, the antigen binding call was “no binding”.
Turning to FRTKGSGD, the antigen binding call is on record as “binds”.
Turning to FRGTGSGD, the antigen binding call is “no binding”.
Turning to FATRASGD, the antigen binding call was “no binding”.
Regarding FRGKGSGD, the antigen binding call was “binds”.
The value for FATKGFGD was “no binding”; that for VEEEGDGV was “no binding”.
Next, YAGTGFWV: “no binding”; DEGGTDAV: “no binding”.
The value for FREEGFSV was “no binding”; that for YKGRASAV was “no binding”.
For the variant FRGKGAAV, the antigen binding call is “binds”.
Next, FKGKGAVV: “binds”.
The value for FREGSASV was “no binding”; that for YKGKGSAV was “binds”.
Next, FRGKGASV: “binds”.
For FKGKGAAF, the antigen binding call was “no binding”.
The value for DATGGSGD was “no binding”; that for FKATTVVD chain 1 S88F was “no binding”.
Take FRGKGSAV: the antigen binding call is “binds”.
On to FKGKGAAV, for which the antigen binding call was “binds”.
On to YKGGGSAV, for which the antigen binding call is on record as “binds”.
Take YEGGGSAV: the antigen binding call is “no binding”.
The value for YRGKGSAV was “binds”.
The value for VKGKGDAV was “no binding”; that for AKGKGAAV was “no binding”; that for FKGRGAAS was “binds”.
Regarding DKGGGFAV, the antigen binding call is given as “no binding”.
